Sampled rows, rich in hits. Any-hit rate of the full collection: about 3.6%.
AmpC no deterg: blocks E. coli AmpC beta-lactamase in detergent-free assay | Potency, µM (titrated, usually from 57.1 µM), without a hit: at the highest dose activity change, negative = inhibition, most hits filed as inhibitors | 330,000 compounds, 0.52% hits | AmpC nitrocefin hydrolysis, absorbance 480 nm, 0.0001% Triton | P00811;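 also: plate controls were no compound for no effect and no enzyme for full effect; nearly all actives have a fitted effect of over 20% in size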
Target sequence (P00811 whole entry, looked up): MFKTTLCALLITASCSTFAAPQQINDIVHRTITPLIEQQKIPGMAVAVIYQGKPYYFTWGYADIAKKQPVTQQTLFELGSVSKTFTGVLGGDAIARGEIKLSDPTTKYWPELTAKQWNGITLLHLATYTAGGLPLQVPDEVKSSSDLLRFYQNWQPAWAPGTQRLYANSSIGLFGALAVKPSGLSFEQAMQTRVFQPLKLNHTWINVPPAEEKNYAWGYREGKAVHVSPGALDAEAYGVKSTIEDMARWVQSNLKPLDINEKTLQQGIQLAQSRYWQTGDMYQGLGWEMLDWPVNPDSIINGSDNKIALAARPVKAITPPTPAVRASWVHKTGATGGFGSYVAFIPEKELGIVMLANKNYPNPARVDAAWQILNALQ
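20 mM phosphate pH 7.0 + 0.01% (detergent screen) or 0.0001% Triton X-100; 5.3 nM AmpC reagent; cpd preinc 15 min RT; nitrocefin (800 uM stock) to start; A480 q20 s × 4 min; Activity was normalised to no-enzyme and no-compound control wells.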
Giardia FBPA inh: inhibitors of Giardia lamblia fructose-1,6-bisphosphate aldolase | A8B2U2 | purified Giardia FBPA | Potency, µM (titrated, usually from 59.6 µM), without a hit: at the top dose activity, negative = inhibition, hits mostly inhibitors | 290,000 compounds, 0.71% hits; also: nearly all actives have a fitted effect of over 55% in size
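40 nM FBPA preincubated 10 min at RT with compound (up to 57.5 uM final), then substrate plus GAPDH/TPI/NAD/arsenate coupling and diaphorase/resazurin added. Fluorescence read after 20 min at RT, 525/598 nm.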
AmpC detergent: blocks E. coli AmpC beta-lactamase in detergent assay | P00811 | AmpC hydrolysis of nitrocefin, absorbance 480 nm, 0.01% Triton | Potency, µM (top dose mostly 114 µM), for the others: top-dose activity change, negative = inhibition, usual class: inhibitors | 370,000 compounds, 0.041% hits;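 also: 0% = no-compound wells and -100% = no-enzyme wells; nearly all actives have a fitted effect of over 25% in size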
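AmpC (5.3 nM in the dispensed reagent) in 20 mM phosphate pH 7.0 with 0.01% (detergent screen) or 0.0001% Triton X-100 was preincubated with compounds for 15 min at room temperature. Nitrocefin was then added from an 800 uM solution, and hydrolysis was followed at 480 nm.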
Sm TGR inh: blocks Schistosoma mansoni thioredoxin glutathione reductase | Q962Y6 | purified TGR, DTNB reduction, TNB absorbance 405 nm | Potency, µM (top dose mostly 114 µM), without a hit: top-dose activity change, negative = inhibition, usual class: inhibitors | 360,000 compounds, 3% hits | AID 485364; also: nearly all actives have a fitted effect of over 60% in size
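TGR 20 nM + NADPH 100 uM (dispensed conc.), cpd preinc 15 min RT; start with NADPH (500 uM addition) then DTNB (15 mM addition). Kinetic TNB absorbance, 405 nm filter. Four-parameter Hill fit across titration.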
Numbers without * were called inactive; ? = inconclusive; · = no result shown. Calls follow the shape of the dose curve; as a rule, active = well fitted curve in the direction sought with a large enough effect; inconclusive = small, poorly fitted or top-dose-only effect, or another doubt; inactive = no such curve, though single readings can be large; an effect the other way counts as inactive or inconclusive. Unless noted, % is scaled to controls: 0 for no effect and ±100 for the full control effect; potency is read from the fitted curve at half-maximal effect.

SMILES	AmpC no deterg	Giardia FBPA inh	AmpC detergent	Sm TGR inh
CCCCC(=O)Nc1ccc2c(c1)nc1n2CCN(CCOC)C1	7%	-9%	-10%	-11%
COc1ccc(OC)c(-c2csc(NC(=O)COC(=O)c3ccc(NC(=O)CC#N)cc3)n2)c1	25µM*	·	?	-3%
CC1=CC(=Nc2c(C)n(C)n(-c3ccccc3)c2=O)C=CC1=O	-17%	3.5µM*	0%	2.8µM*
COc1cc(C)c2c(c1C=O)Oc1c(c(C)c(O)c3c1C(O)OC3=O)OC2=O (stereo not given)	-21%	3%	6%	20µM*
CC(C)N1C(=O)S/C(=C\c2ccc(-c3ccc(Cl)c(C(=O)O)c3)o2)C1=O	-12%	-5%	?	-35%
Cc1csc(N/N=C\c2cccnc2)n1	-32%	?	0%	22µM*
Cc1ccc(-n2nc3c(c2NC(=O)c2ccco2)CS(=O)C3)c(C)c1 (stereo not given)	-9%	·	?	40µM*
COc1ccc(-c2cc(C(F)(F)F)nc(SCCC(=O)Nc3ccc(F)cc3F)n2)cc1	·	·	2%	4%
CS(=O)(=O)Cc1cccc(C(=O)NN(c2ccccc2)c2ccccc2)c1	-7%	-16%	7%	2%
CC(C)c1cccc2cc3c(nc12)-c1cccc(=O)n1C3	·	-9%	·	·
CC(=O)NC(c1ccco1)c1ccc2cccnc2c1O (stereo not given)	-23%	?	?	-18%
CCOC(=O)c1cc(-c2ccc(OC)cc2)nc2c1c(C)nn2CCC(N)=S	83%	-8%	1%	1%
O=C(CCS(=O)(=O)c1ccccc1)N(Cc1cccnc1)c1nc2ccc(Cl)cc2s1	·	·	3%	1.1µM*
O=c1oc2ccccc2c(N2CCCCC2)c1CN1CCCCC1	-29%	3%	-4%	18µM*
Cc1ccc(N2C(=O)NC(=O)/C(=C/c3cnc(-c4ccccc4)nc3)C2=O)cc1C	-22%	1%	-18%	1.8µM*
Cc1cccc(N2C(=O)NC(=O)/C(=C\c3cnc(-c4ccccc4)nc3)C2=O)c1	-31%	-7%	?	5µM*
Cc1cc(C(c2ccc(C)o2)c2ccc(C)o2)c(O)c([N+](=O)[O-])c1	-40%	-18%	?	45µM*
O=C(C1=C[C@@H](c2ccc(C(F)(F)F)cc2)C[C@@H](OCCCCO)O1)N1CCN(Cc2ccccc2)CC1	208%	-6%	0%	?
Cc1cc(NC(=O)C(C)SCC(=O)N(C)Cc2c(F)cccc2Cl)no1 (stereo not given)	-46%	·	·	·
O=C1ON=C(c2ccccc2)/C1=C/c1ccco1	-43%	-27%	-4%	20µM*
N#Cc1ccc(-c2ccco2)nc1SCC(=O)c1ccc(Cl)cc1	10µM*	20%	0%	-16%
COC(=O)[C@H](Cc1ccccc1)NC(=O)O[C@@H]1C(=O)c2ccc(OC)cc2O[C@H]1c1ccc2c(c1)OCO2	·	-1%	·	·
CCN(CC)CCn1c2c(c(SCC(=O)Nc3cccc(C(C)=O)c3)nc1=O)CCCC2	54%	·	1%	45µM*
O=C(c1ccc(S(=O)(=O)c2cccc(Cl)c2)c([N+](=O)[O-])c1)N1CCN(c2ccccn2)CC1	32%	-7%	7%	3.5µM*
CC(=O)Nc1ccc(N=c2cc([N+](=O)[O-])cc(Cl)n2O)cc1	-12%	-3%	-7%	-29%
SMILES	AmpC no deterg	Giardia FBPA inh	AmpC detergent	Sm TGR inh
Cc1cc(C)cc(-n2ccnc2SCC(=O)Nc2nnc(C)s2)c1	·	·	5%	?
CCOc1ccc(C(=O)CSc2nc3cc(C(=O)NC4CCCC4)ccc3c(=O)n2CC2CCCO2)cc1 (stereo not given)	·	·	0%	7%
CCOc1ccc(/C(C)=N/N2C(=O)C(CC(=O)Nc3ccc(OC)cc3[N+](=O)[O-])SC2=Nc2cccc(C)c2C)cc1 (stereo not given)	-24%	-1%	-2%	18µM*
Cc1ccc(C)c(NC(=O)C(Sc2nncn2C)c2ccccc2)c1 (stereo not given)	-7%	2%	-16%	89µM*
O=C(Nc1ccc(Br)cc1)C1CCN(S(=O)(=O)c2cccc3nsnc23)CC1	·	·	-6%	-6%
C=CCNc1nc(C(=O)OCC(=O)NCc2cccc(Cl)c2)cs1	-20%	·	1%	1%
CCc1oc2ccccc2c1C(=O)CCN1CCCCC1	-15%	-6%	?	7.9µM*
CNC(=O)c1c(NC(=O)c2ccc(S(=O)(=O)N3CCCCC3)cc2)sc2c1CCC2	·	·	3%	8%
O=C(Nc1ccc2oc(=O)ccc2c1)c1ccc(-c2cccc(Cl)c2)o1	-21%	7%	?	22µM*
COC(=O)c1ccccc1NC(=S)NC(=O)c1ccc2c(c1)OCO2	-25%	·	-13%	11µM*
